Results reported in PubChem BioAssay AID1159580 (chemical genetic matrix, 2015).
Where “and” joins values, the source holds several entries; their conditions need not be identical. Equal entries are not always repeated. Screen size: about 5,500 compounds; about 2,000 (36%) were called active. Not shown: some 18% with an inconclusive outcome. No stated cut-off is given here; in the data, active means normalized growth mostly below about 0.91 (no sharp cut-off); inconclusive means no clear call, values can overlap the other calls; inactive means mostly above about 0.92. The list shows a part of the results.

Assay: chemical genetic growth profiling, strain panel (AID 1159580);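 further: tested at 20 µM; growth read once vehicle control cultures reached saturation at 30 °C; 1 = growth at the plate median or of vehicle wells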
Settings: S. cerevisiae deletion strains, growth OD
[1] = locus YBR229C, strain ROT2, stronger effect = lower value
[2] = locus YDL101C, strain DUN1, stronger effect = lower value
[3] = locus YDR150W, strain NUM1, stronger effect = lower value
[4] = locus YEL061C, strain CIN8, stronger effect = lower value
[5] = locus YGR078C, strain PAC10, stronger effect = lower value
[6] = locus YHR030C, strain SLT2, stronger effect = lower value
[7] = locus YJR043C, strain POL32, stronger effect = lower value
[8] = locus YKL190W, strain CNB1, stronger effect = lower value
[9] = locus YLR039C, strain RIC1, stronger effect = lower value
[10] = locus YLR262C, strain YPT6, stronger effect = lower value
[11] = locus YMR263W, strain SAP30, stronger effect = lower value
[12] = locus YNL153C, strain GIM3, stronger effect = lower value
[13] = locus YPL055C, strain LGE1, stronger effect = lower value

Measured: normalized growth

CC(C)N(Cc1ccc(N(C)C)cc1)S(=O)(=O)c1cc(Cl)c(Cl)cc1Cl
inactive: locus YAL013W, strain DEP1, stronger effect = lower value 1 | [1] 1.01 | [2] 1.03 | locus YDL134C, strain PPH21, stronger effect = lower value 1.01 | [3] 1.01 | [4] 0.986 | [5] 1.02 | [6] 1.07 | locus YHR087W, strain rtc3, stronger effect = lower value 1 | [7] 1.01 | locus YJR075W, strain HOC1, stronger effect = lower value 1.02 | [8] 1.01 | [9] 1.01 | locus YLR058C, strain SHM2 (second series), stronger effect = lower value 1 | locus YLR085C, strain ARP6, stronger effect = lower value 1.06 | [10] 0.999 | locus YML094W, strain GIM5, stronger effect = lower value 1.02 | locus YMR219W, strain ESC1, stronger effect = lower value 1 | [11] 1.02 | locus YNL128W, strain TEP1, stronger effect = lower value 1.02 | [12] 1.03 | locus YNL298W, strain CLA4 (second series), stronger effect = lower value 1.03 | locus YNL322C, strain KRE1, stronger effect = lower value 1.01 | locus YNR030W, strain Alg12, stronger effect = lower value 1.04 | locus YOL006C, strain TOP1, stronger effect = lower value 1.08 | [13] 1 | locus YPL241C, strain CIN2, stronger effect = lower value 1.04 | locus YPR135W, strain CTF4, stronger effect = lower value 1.1

CC(=O)c1c(O)c(C)c(O)c2c1OC1=CC(=O)C(C(C)=O)C(=O)C12C (stereo not drawn)
1.01 (inactive) and 0.142 (active): [6]
inactive: locus YAL030W, strain snc1, stronger effect = lower value 0.938 | locus YBL061C, strain skt5, stronger effect = lower value 0.966 | locus YBR021W, strain FUR4, stronger effect = lower value 1.01 | locus YBR023C, strain chs3, stronger effect = lower value 0.978 | locus YBR171W, strain sec66, stronger effect = lower value 0.933 | [1] 1.01 | locus YBR231C, strain swc5, stronger effect = lower value 0.963 | locus YBR279W, strain paf1, stronger effect = lower value 1.01 | locus YCL016C, strain dcc1, stronger effect = lower value 0.987 | locus YCL029C, strain bik1, stronger effect = lower value 0.976 | locus YCL069W, strain vba3, stronger effect = lower value 0.957 | locus YDL005C, strain med2, stronger effect = lower value 0.985 | locus YDL035C, strain GPR1, stronger effect = lower value 1.01 | locus YDL040C, strain nat1, stronger effect = lower value 0.991 | locus YDL074C, strain BRE1, stronger effect = lower value 0.987 | [2] 1.01 | locus YDR001C, strain nth1, stronger effect = lower value 0.96 | locus YDR069C, strain doa4, stronger effect = lower value 0.98 | locus YDR137W, strain rgp1, stronger effect = lower value 0.972 | [3] 1.01 | locus YDR162C, strain NBP2, stronger effect = lower value 1.03 | locus YDR297W, strain sur2, stronger effect = lower value 0.962 | locus YDR318W, strain mcm21, stronger effect = lower value 0.981 | locus YDR334W, strain swr1, stronger effect = lower value 0.953 | locus YDR388W, stronger effect = lower value 0.976 | locus YEL037C, strain rad23, stronger effect = lower value 0.948 | [4] 1.01 | locus YER016W, strain bim1, stronger effect = lower value 1 | locus YER110C, stronger effect = lower value 0.988 | locus YER111C, strain swi4, stronger effect = lower value 0.919 | locus YER155C, strain BEM2 (second series), stronger effect = lower value 0.868 | locus YER155C, strain BEM2, stronger effect = lower value 1.01 | locus YER167W, strain BCK2, stronger effect = lower value 1.01 | locus YFR010W, strain ubp6, stronger effect = lower value 0.901 | locus YGL167C, strain pmr1, stronger effect = lower value 1.01 | locus YGL173C, strain kem1, stronger effect = lower value 0.992 | locus YGL227W, strain vid30, stronger effect = lower value 0.946 | locus YGL240W, strain doc1, stronger effect = lower value 0.894 | locus YGL248W, strain PDE1, stronger effect = lower value 1.02 | [5] 1.02 | locus YGR135W, strain pre9, stronger effect = lower value 0.946 | locus YGR252W, strain gcn5, stronger effect = lower value 0.945 | locus YHR013C, strain ard1, stronger effect = lower value 1 | locus YHR027C, strain rpn1, stronger effect = lower value 0.983 | locus YHR079C, strain IRE1 (second series), stronger effect = lower value 0.986 | locus YHR094C, strain hxt1, stronger effect = lower value 0.984 | locus YHR129C, strain ARP1, stronger effect = lower value 1.02 | locus YHR200W, strain rpn10, stronger effect = lower value 0.932 | locus YIL066C, strain RNR3, stronger effect = lower value 1.02 | locus YIL073C, strain SPO22, stronger effect = lower value 1.03 | locus YIR030C, strain dcg1, stronger effect = lower value 0.975 | locus YJL095W, strain BCK1 (second series), stronger effect = lower value 0.964 | locus YJL115W, strain asf1, stronger effect = lower value 0.947 | locus YJL134W, strain LCB3, stronger effect = lower value 1.01 | locus YJL154C, strain vps35, stronger effect = lower value 0.979 | locus YJL166W, strain qcr8, stronger effect = lower value 0.913 | locus YJL168C, strain set2, stronger effect = lower value 0.972 | locus YJL187C, strain SWE1 (second series), stronger effect = lower value 1.01 | locus YJL187C, strain SWE1, stronger effect = lower value 0.972 | [7] 1.01 | locus YKL068W, stronger effect = lower value 1.01 | locus YKL160W, strain elf1, stronger effect = lower value 0.977 | [8] 1.01 | locus YKR026C, strain gcn3, stronger effect = lower value 0.938 | locus YKR091W, strain srl3, stronger effect = lower value 0.942 | locus YLL001W, strain dnm1, stronger effect = lower value 0.933 | locus YLL041C, strain sdh2, stronger effect = lower value 0.936 | [9] 1.01 | locus YLR058C, strain SHM2, stronger effect = lower value 1.01 | locus YLR102C, strain apc9, stronger effect = lower value 0.99 | [10] 1.03 | locus YLR268W, strain sec22, stronger effect = lower value 0.932 | locus YLR320W, strain mms22, stronger effect = lower value 0.907 | locus YLR330W, strain CHS5, stronger effect = lower value 1.01 | locus YLR342W, strain FKS1 (second series), stronger effect = lower value 0.946 | locus YLR342W, strain FKS1, stronger effect = lower value 0.93 | locus YLR357W, strain rsc2, stronger effect = lower value 0.886 | locus YLR371W, strain rom2, stronger effect = lower value 0.998 | locus YLR384C, strain iki3, stronger effect = lower value 0.957 | locus YML016C, strain PPZ1, stronger effect = lower value 1.01 | locus YML032C, strain rad52, stronger effect = lower value 0.953 | locus YML124C, strain tub3, stronger effect = lower value 0.96 | locus YMR078C, strain ctf18, stronger effect = lower value 0.976 | locus YMR223W, strain ubp8, stronger effect = lower value 0.958 | [11] 1.01 | locus YMR307W, strain GAS1, stronger effect = lower value 0.956 | locus YNL067W, strain RPL9B, stronger effect = lower value 1.02 | [12] 1.01 | locus YNL233W, strain BNI4, stronger effect = lower value 1.03 | locus YNL248C, strain rpa49, stronger effect = lower value 0.925 | locus YNL307C, strain MCK1, stronger effect = lower value 0.971 | locus YNR049C, strain mso1, stronger effect = lower value 0.962 | locus YOL012C, strain htz1 1.07 | locus YOL147C, strain pex11, stronger effect = lower value 0.968 | locus YOR061W, strain CKA2, stronger effect = lower value 1.02 | locus YOR069W, strain VPS5, stronger effect = lower value 1.01 | locus YOR070C, strain gyp1, stronger effect = lower value 0.966 | locus YOR080W, strain dia2, stronger effect = lower value 0.975 | locus YOR136W, strain idh2, stronger effect = lower value 0.976 | locus YOR270C, strain vph1, stronger effect = lower value 1.08 | locus YOR316C, strain cot1, stronger effect = lower value 0.989 | locus YPL051W, strain arl3, stronger effect = lower value 0.938 | [13] 0.999 | locus YPL106C, strain sse1, stronger effect = lower value 0.86 | locus YPR119W, strain clb2, stronger effect = lower value 0.964 | locus YPR163C, strain tif3, stronger effect = lower value 0.968 | locus YPR167C, strain met16, stronger effect = lower value 0.944
1.03 (inactive) and 0.13 (active): locus YJL095W, strain BCK1, stronger effect = lower value
active: locus YAL021C, strain ccr4, stronger effect = lower value 0.816 | locus YAL026C, strain drs2, stronger effect = lower value 0.812 | locus YBR009C, strain hhf1, stronger effect = lower value 0.739 | locus YCL011C, strain gbp2, stronger effect = lower value 0.672 | locus YCL061C, strain MRC1, stronger effect = lower value 0.858 | locus YCR088W, strain abp1, stronger effect = lower value 0.872 | locus YDL185W, strain tfp1, stronger effect = lower value 0.506 | locus YDL192W, strain arf1, stronger effect = lower value 0.852 | locus YDR101C, strain arx1, stronger effect = lower value 0.89 | locus YDR159W, strain sac3, stronger effect = lower value 0.762 | locus YDR195W, strain ref2 0.799 | locus YDR335W, strain msn5, stronger effect = lower value 0.752 | locus YDR392W, strain spt3, stronger effect = lower value 0.526 | locus YDR502C, strain sam2, stronger effect = lower value 0.853 | locus YEL003W, strain gim4, stronger effect = lower value 0.787 | locus YEL061C, strain CIN8 (second series), stronger effect = lower value 0.895 | locus YER015W, strain faa2, stronger effect = lower value 0.912 | locus YGL078C, strain dbp3, stronger effect = lower value 0.567 | locus YGL086W, strain mad1, stronger effect = lower value 0.909 | locus YGL253W, strain hxk2, stronger effect = lower value 0.892 | locus YHR079C, strain IRE1, stronger effect = lower value 0.133 | locus YHR142W, strain chs7, stronger effect = lower value 0.82 | locus YIL125W, strain kgd1, stronger effect = lower value 0.365 | locus YJL092W, strain hpr5, stronger effect = lower value 0.908 | locus YJL129C, strain trk1, stronger effect = lower value 0.684 | locus YJL164C, strain tpk1, stronger effect = lower value 0.84 | locus YJR066W, strain TOR1, stronger effect = lower value 0.465 | locus YKL009W, strain mrt4, stronger effect = lower value 0.387 | locus YKL085W, strain MDH1 (second series), stronger effect = lower value 0.275 | locus YKL085W, strain MDH1, stronger effect = lower value 0.275 | locus YKR001C, strain vps1, stronger effect = lower value 0.813 | locus YLL026W, stronger effect = lower value 0.925 | locus YLR027C, strain aat2, stronger effect = lower value 0.796 | locus YLR113W, strain HOG1, stronger effect = lower value 0.186 | locus YLR221C, strain rsa3, stronger effect = lower value 0.781 | locus YLR258W, strain gsy2, stronger effect = lower value 0.889 | locus YLR262C, strain YPT6 (second series), stronger effect = lower value 0.723 | locus YLR370C, strain arc18, stronger effect = lower value 0.9 | locus YLR418C, strain cdc73, stronger effect = lower value 0.694 | locus YML120C, strain ndi1, stronger effect = lower value 0.439 | locus YMR058W, strain fet3, stronger effect = lower value 0.834 | locus YMR125W, strain sto1, stronger effect = lower value 0.875 | locus YMR129W, stronger effect = lower value 0.911 | locus YMR205C, strain PFK2, stronger effect = lower value 0.759 | locus YMR231W, strain pep5, stronger effect = lower value 0.169 | locus YNL071W, strain lat1, stronger effect = lower value 0.907 | locus YNL183C, strain NPR1, stronger effect = lower value 0.693 | locus YNL209W, strain ssb2, stronger effect = lower value 0.924 | locus YNL250W, strain rad50, stronger effect = lower value 0.328 | locus YNL271C, strain bni1, stronger effect = lower value 0.773 | locus YNL298W, strain CLA4, stronger effect = lower value 0.332 | locus YNL322C, strain KRE1 (second series), stronger effect = lower value 0.83 | locus YNR052C, strain pop2, stronger effect = lower value 0.876 | locus YOR001W, strain rrp6, stronger effect = lower value 0.672 | locus YOR083W, strain WHI5, stronger effect = lower value 0.859 | locus YOR106W, strain vam3, stronger effect = lower value 0.254 | locus YOR144C, strain elg1, stronger effect = lower value 0.898 | locus YOR184W, strain ser1, stronger effect = lower value 0.723 | locus YOR231W, strain MKK1, stronger effect = lower value 0.127 | locus YOR265W, strain rbl2, stronger effect = lower value 0.928 | locus YOR290C, strain snf2, stronger effect = lower value 0.644 | locus YPL078C, strain atp4, stronger effect = lower value 0.873 | locus YPL240C, strain hsp82, stronger effect = lower value 0.894 | locus YPL256C, strain CLN2, stronger effect = lower value 0.189 | locus YPR141C, strain kar3, stronger effect = lower value 0.888 | strain wtn01, stronger effect = lower value 0.841
